Entries with a potency or affinity are not part of this list. Active and inactive are the calls of the source.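 How the source made its calls: active means signal falls with a fitted half-maximal dose at most twice the top dose, in every run; inconclusive means steady partial drop, poor fit, or runs disagree; inactive means flat, rising or too weak in every run.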

Data on 35 molecules can be found in PubChem BioAssay AID720724 (Broad Institute, 2013).

The nature of this test: inhibitors of control Renilla luciferase reporter, dose response, counter-screen for Shn3 3'UTR targeting project, Clone20-Shn3RL cells, dual-Glo, cherry-pick, set 2 (AID 720724). (A reporter such as luciferase makes a cellular process visible.)

As for `CCCn1c(C)cc(C(=O)CN2C(=O)c3ccccc3S2(=O)=O)c1C`, the molecule was called inactive.

In the case of `CCOc1ccc(N(C)S(=O)(=O)c2cc(-c3cc(C)no3)ccc2C(C)C)cc1`, the outcome was inactive.

In the case of `COc1ccccc1NS(=O)(=O)c1cc(NC(=O)c2ccc(Cl)nc2)ccc1Cl`, the molecule was classed as inactive.

As for `CCn1c(C)cc(C(=O)COC(=O)c2ccccc2[N+](=O)[O-])c1C`, the result was inactive.

Regarding `O=C(c1cc(COc2ccc3ncccc3c2)on1)N1CCCCCC1`, the molecule was classed as inactive.

For `Cc1ccc(NC(=O)c2cc(S(=O)(=O)NCCC3=CCCCC3)ccc2F)cc1F`, the outcome was inactive.

As for `CC(C)(C)C(=O)Nc1cc2nn(-c3ccccc3)nc2cc1Cl`, the molecule was classed as inactive.

Turning to `CCOC(=O)c1cn(CC(=O)Nc2cccc(Cl)c2C)nn1`, the molecule was classed as inactive.

With `CCN(CC)S(=O)(=O)c1ccc(S(=O)(=O)Nc2c(C)nn(C)c2C)cc1`, the molecule was called inactive.

`Cn1nc(CC(=O)Nc2ccc3c(c2)OCCO3)c2ccccc2c1=O`: the call was inactive.

On to `CC(C)Cn1c(N)c(C(=O)COC(=O)C2Cc3ccccc3CN2S(C)(=O)=O)c(=O)n(C)c1=O` (stereo not given), for which the result was inactive.

With `OCCCNc1nccc(-c2cc(Nc3cccc(Cl)c3)ncn2)n1`, the call was inactive.

Turning to `Oc1ccc(-c2n[nH]c(C(F)(F)F)c2-c2ccccc2)c(O)c1`, the molecule was classed as inactive.

As for `CCSc1nnc(NC(=O)c2nc(S(=O)(=O)Cc3ccc(F)cc3)ncc2Cl)s1`, the outcome was inactive.

As to `Cc1ccc2c(c1)nnn2C1CCN(S(=O)(=O)c2ccc(C(=O)N3C(C)CCCC3C)cc2)CC1` (stereo not given), the call was inactive.

For `COc1cc(NC(=O)c2cccc3c(-c4cccnc4)coc23)cc(OC)c1OC`, the outcome was inactive.

On to `CCOC(=O)Cn1c(S(=O)(=O)Cc2ccccc2Cl)nc(-c2ccccc2)c1-c1ccccc1`, for which the result was inactive.

Turning to `COc1ccc(NS(=O)(=O)c2ccc(OC)c(N(C)S(=O)(=O)c3ccc(Cl)cc3)c2)cc1`, the molecule was called inactive.

On to `CCc1ccccc1NC(=O)COC(=O)c1c(C)nsc1NC`, for which the result was inactive.

`CCOC(=O)C1CCCN(S(=O)(=O)c2ccc(S(=O)(=O)N3CCCC3)cc2)C1` (stereo not given): the result was inactive.

Take `Cn1c(=O)c2c(nc(NCc3ccco3)n2CCc2ccccc2)n(C)c1=O`: the molecule was called inactive.

Regarding `COc1ccccc1N1CCN(c2ncc(C(=O)N3CCN(c4cccc(Cl)c4)CC3)c3ccccc23)CC1`, the molecule was called inactive.

On to `COc1cccc(-n2c(C)nc3c(cnn3-c3ccc(Cl)cc3)c2=O)c1`, for which the result was inactive.

Take `Cc1onc(-c2ccccc2Cl)c1C(=O)N(C)C1CCCCC1`: the result was inactive.

Turning to `O=C(c1n[nH]c(=O)c2ccccc12)N1CCN(C2c3ccccc3-c3ccccc32)CC1`, the call was inactive.

For the molecule `Cc1cccc(NS(=O)(=O)c2ccc(C3CCCCC3)cc2)c1`, the outcome was inactive.

As to `Cc1ccc(-c2cn3cc(C)ccc3n2)cc1`, the molecule was called inactive.

`CCCCN1CC(COCc2ccccc2)Oc2cccc(Oc3ccc(C(C)C)cc3)c2S1(=O)=O` (stereo not given): the call was inactive.

With `CCn1c(CNC(=O)c2cc(OC)c(OC)c(OC)c2)cc2cc(C)ccc21`, the result was inactive.

For the molecule `c1ccc(-c2noc(-c3ccc4ccccc4c3)n2)nc1`, the result was inactive.

Turning to `CC(C)CCOc1cccc(OCC(=O)Nc2ccncc2)c1`, the molecule was called inactive.

Take `CCCCOCCCNc1ncnc2c1[nH]c1ccccc12`: the result was inactive.

Take `Cc1cccc(-c2noc(CN(C(=O)C(c3ccccc3)c3ccccc3)C(C)C)n2)c1`: the molecule was called inactive.

Turning to `O=C(COC(=O)c1n[nH]c2ccccc12)Nc1ccc(S(=O)(=O)N2CCCC2)cc1`, the molecule was called inactive.

As for `Cc1ccc(-c2nc3ncccc3o2)cc1NC(=O)c1sc2ccccc2c1Cl`, the molecule was called inactive.
